According to PMC7862700, “An all-to-all approach to the identification of sequence-specific readers for epigenetic DNA modifications on cytosine”:

How the values were obtained:
Test in all cases: DAPPL (digital affinity profiling via proximity ligation, sequencing); 10 mM Tris-HCl pH 7.5, 50 mM NaCl, 1 mM DTT, 4% glycerol, room temperature, 30 min; GST-TFs on glutathione beads, 16-mer random dsDNA library, 0.1% formaldehyde crosslink after washing; high values mean tight binding
Settings in all cases: protein: recombinant; tags: N-terminal GST; dsDNA, one strand shown
FLI1 = target: T1, FLI1 (Homo sapiens, UniProt Q01543 1-452)
T1 sequence: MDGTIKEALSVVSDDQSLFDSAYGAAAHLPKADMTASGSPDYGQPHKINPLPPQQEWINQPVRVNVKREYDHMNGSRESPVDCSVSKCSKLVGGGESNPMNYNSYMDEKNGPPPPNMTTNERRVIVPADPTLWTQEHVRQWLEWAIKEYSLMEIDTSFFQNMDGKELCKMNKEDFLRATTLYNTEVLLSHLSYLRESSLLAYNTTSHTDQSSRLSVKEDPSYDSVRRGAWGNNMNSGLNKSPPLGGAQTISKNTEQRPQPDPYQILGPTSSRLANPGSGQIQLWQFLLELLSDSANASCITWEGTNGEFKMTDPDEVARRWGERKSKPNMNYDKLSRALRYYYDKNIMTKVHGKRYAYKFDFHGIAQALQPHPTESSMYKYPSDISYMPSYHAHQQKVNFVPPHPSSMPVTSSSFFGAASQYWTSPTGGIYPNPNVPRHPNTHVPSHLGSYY
Procedure, shortened: (§1)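 Sequencing on an Illumina NextSeq500 followed washing, crosslinking with 0.1% formaldehyde, proximity ligation (BsaI/T4 ligase, 1 h, 37 °C) and PCR amplification of pools that had been incubated for 30 min at room temperature with 200 nmole of a random double-stranded 16-mer DNA library in Tris/NaCl/DTT/glycerol buffer. Each pool held DNA-barcoded human transcription factors, expressed in yeast as GST fusions and captured on glutathione beads, plus a tag-only sample. Binding signal is a hexamer's read frequency for a factor divided by its frequency in the tag-only sample.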

ELK1 = target: T2, ELK1 (Homo sapiens, UniProt P19419 1-428)
T2 sequence: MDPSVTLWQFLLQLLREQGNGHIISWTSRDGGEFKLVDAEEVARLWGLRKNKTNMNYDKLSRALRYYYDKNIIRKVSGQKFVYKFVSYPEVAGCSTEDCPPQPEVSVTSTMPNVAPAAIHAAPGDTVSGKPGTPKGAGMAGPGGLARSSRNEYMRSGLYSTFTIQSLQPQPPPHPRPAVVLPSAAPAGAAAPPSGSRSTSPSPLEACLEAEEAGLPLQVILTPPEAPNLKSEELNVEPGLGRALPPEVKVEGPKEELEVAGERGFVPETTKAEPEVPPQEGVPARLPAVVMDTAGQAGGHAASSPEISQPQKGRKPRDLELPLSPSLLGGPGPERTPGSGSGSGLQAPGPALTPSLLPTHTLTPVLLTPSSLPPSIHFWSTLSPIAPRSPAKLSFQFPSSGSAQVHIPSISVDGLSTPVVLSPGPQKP
Procedure, shortened: as §1

GABPA = target: T3, GABPA (Homo sapiens, UniProt Q06546 1-454)
T3 sequence: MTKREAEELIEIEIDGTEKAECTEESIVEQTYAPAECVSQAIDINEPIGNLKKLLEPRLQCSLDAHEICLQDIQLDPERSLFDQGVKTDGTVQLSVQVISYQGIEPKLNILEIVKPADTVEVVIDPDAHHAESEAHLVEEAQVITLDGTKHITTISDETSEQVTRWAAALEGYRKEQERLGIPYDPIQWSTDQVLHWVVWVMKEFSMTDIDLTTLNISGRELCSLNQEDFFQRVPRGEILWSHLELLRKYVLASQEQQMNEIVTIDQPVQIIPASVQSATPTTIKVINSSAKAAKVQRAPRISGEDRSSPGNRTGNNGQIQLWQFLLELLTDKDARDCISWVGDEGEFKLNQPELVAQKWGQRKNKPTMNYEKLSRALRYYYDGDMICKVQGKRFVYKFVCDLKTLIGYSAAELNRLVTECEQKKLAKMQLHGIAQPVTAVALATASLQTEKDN
Procedure, shortened: as §1

ERG = target: T4, ERG (Homo sapiens, UniProt P11308 1-479)
T4 sequence: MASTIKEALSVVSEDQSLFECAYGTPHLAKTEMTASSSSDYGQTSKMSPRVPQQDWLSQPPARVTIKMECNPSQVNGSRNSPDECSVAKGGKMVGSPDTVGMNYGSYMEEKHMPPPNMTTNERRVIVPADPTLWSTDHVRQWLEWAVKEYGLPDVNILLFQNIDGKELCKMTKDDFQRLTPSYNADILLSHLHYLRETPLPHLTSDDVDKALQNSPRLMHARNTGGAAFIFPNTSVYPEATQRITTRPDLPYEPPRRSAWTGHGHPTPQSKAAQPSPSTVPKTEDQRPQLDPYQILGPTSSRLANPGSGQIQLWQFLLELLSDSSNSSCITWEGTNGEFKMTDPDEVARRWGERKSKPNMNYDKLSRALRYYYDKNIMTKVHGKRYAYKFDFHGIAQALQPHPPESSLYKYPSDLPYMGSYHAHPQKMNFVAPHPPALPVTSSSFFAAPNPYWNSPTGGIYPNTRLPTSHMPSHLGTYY
Procedure, shortened: as §1

ELF1 = ELF1 (Homo sapiens, UniProt P32519 1-619)
Procedure, shortened: as §1

EHF = target: T5, EHF (Homo sapiens, UniProt Q9NZC4 1-300)
T5 sequence: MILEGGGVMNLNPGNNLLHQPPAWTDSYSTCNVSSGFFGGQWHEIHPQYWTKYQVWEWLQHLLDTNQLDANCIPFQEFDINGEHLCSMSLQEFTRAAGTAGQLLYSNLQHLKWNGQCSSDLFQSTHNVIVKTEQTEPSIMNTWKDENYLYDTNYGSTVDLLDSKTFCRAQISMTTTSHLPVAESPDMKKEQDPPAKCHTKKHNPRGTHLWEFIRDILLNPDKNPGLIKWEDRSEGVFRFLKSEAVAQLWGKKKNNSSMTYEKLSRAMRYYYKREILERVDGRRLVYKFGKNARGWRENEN
Procedure, shortened: as §1

SPI1 = SPI1 (Homo sapiens, UniProt P17947 1-270)
Procedure, shortened: as §1

SPIB = SPIB (Homo sapiens, UniProt Q01892 1-262)
Procedure, shortened: as §1

ELK3 = target: T6, ELK3 (Homo sapiens, UniProt P41970 1-407)
T6 sequence: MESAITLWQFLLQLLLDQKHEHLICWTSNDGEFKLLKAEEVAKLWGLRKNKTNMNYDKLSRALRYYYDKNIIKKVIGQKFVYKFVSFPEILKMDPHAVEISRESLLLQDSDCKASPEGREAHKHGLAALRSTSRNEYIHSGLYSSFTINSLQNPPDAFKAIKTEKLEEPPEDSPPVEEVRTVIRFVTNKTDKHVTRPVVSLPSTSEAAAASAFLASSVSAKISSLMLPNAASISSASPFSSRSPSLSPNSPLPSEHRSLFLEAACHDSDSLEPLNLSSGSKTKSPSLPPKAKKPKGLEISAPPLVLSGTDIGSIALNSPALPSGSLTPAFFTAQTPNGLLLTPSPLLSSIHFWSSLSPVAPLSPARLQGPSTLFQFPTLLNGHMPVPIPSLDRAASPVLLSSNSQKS
Procedure, shortened: as §1

FEV = target: T7, FEV (Homo sapiens, UniProt Q99581 1-238)
T7 sequence: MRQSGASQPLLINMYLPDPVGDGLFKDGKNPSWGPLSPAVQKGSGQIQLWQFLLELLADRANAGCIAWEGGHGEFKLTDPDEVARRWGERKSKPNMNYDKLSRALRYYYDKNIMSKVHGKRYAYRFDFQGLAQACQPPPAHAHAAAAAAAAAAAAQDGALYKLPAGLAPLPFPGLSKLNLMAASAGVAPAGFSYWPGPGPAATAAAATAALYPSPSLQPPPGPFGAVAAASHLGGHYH
Procedure, shortened: as §1

ETV5 = ETV5 (Homo sapiens, UniProt P41161 1-510)
Procedure, shortened: as §1

SPIC = target: T8, SPIC (Homo sapiens, UniProt Q8N5J4 1-248)
T8 sequence: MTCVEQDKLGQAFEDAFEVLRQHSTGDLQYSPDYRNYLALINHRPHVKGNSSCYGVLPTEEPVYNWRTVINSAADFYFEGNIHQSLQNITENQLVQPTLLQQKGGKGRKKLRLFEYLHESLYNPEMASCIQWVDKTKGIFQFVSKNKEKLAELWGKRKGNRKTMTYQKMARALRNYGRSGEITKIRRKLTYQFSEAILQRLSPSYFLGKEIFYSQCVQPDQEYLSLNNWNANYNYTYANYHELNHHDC
Procedure, shortened: as §1

ELF4 = ELF4 (Homo sapiens, UniProt Q99607 1-663)
Procedure, shortened: as §1

ELK4 = target: T9, ELK4 (Homo sapiens, UniProt P28324-2 1-405)
T9 sequence: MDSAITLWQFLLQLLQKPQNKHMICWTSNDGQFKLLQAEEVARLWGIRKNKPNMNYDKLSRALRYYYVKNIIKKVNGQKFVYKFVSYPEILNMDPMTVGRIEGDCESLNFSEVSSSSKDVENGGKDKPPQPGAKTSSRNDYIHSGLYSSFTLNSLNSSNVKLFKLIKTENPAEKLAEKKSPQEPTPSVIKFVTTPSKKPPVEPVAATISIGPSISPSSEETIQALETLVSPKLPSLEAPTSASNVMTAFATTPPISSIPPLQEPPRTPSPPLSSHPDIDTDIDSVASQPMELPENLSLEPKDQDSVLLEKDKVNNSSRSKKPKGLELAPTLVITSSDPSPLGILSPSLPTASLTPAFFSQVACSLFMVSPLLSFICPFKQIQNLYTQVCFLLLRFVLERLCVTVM
Procedure, shortened: as §1

ETV2 = target: T10, ETV2 (Homo sapiens, UniProt O00321 1-342)
T10 sequence: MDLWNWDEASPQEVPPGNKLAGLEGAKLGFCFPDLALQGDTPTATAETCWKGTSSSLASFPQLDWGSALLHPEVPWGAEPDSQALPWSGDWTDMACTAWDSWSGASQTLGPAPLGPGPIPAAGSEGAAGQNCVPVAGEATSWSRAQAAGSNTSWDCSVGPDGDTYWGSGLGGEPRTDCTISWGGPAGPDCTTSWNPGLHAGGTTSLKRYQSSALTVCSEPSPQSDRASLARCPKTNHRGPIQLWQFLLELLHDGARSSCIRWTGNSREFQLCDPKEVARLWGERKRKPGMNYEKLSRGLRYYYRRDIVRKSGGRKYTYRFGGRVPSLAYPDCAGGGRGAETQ
Procedure, shortened: as §1

ELF3 = target: T11, ELF3 (Homo sapiens, UniProt P78545 1-371)
T11 sequence: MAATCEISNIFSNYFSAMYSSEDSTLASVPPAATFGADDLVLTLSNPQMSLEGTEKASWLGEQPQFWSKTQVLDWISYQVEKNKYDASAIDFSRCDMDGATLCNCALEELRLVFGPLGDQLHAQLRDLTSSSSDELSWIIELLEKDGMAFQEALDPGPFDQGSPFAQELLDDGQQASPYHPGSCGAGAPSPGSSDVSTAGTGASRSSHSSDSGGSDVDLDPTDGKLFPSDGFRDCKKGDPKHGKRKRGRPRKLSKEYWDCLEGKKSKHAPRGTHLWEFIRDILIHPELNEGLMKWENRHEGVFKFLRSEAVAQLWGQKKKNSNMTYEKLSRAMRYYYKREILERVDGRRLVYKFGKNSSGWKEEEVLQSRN
Procedure, shortened: as §1

ETV1 = ETV1 (Homo sapiens, UniProt P50549 1-477)
Procedure, shortened: as §1

ETV1, sequence (P50549 whole entry): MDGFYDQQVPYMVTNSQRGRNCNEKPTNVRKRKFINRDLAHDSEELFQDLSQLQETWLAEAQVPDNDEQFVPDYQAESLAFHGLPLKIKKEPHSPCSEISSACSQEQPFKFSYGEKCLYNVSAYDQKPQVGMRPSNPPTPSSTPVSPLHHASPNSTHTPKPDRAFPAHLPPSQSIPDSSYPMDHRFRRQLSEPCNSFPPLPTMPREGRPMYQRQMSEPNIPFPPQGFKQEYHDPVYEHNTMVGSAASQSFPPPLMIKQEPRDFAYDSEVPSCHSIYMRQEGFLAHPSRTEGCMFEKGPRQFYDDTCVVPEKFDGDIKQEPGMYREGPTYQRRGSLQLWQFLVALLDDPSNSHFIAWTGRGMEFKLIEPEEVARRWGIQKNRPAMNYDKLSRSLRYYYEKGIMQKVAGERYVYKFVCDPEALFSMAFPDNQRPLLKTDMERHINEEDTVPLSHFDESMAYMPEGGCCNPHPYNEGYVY
SPIB, sequence (Q01892 whole entry): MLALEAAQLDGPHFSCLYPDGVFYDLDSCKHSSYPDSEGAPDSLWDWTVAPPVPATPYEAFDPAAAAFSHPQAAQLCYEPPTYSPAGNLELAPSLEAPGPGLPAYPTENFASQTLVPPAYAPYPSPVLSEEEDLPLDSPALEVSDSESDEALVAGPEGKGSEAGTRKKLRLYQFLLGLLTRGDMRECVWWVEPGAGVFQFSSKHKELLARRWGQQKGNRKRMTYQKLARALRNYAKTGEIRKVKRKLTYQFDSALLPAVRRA
ETV5, sequence (P41161 whole entry): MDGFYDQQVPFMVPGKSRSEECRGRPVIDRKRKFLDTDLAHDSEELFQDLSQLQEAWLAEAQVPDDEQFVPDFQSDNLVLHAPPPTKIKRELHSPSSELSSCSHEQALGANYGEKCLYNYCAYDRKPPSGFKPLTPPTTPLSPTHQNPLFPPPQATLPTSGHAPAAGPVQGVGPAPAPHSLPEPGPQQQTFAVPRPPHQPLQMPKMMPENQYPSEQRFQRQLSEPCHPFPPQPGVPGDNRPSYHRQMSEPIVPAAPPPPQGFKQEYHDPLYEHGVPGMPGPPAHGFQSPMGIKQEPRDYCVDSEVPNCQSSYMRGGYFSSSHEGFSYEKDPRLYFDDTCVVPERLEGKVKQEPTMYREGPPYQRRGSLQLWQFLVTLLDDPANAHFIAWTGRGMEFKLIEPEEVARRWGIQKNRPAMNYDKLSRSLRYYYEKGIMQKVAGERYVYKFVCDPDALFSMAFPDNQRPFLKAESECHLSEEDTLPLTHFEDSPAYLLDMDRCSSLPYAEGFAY
ELF1, sequence (P32519 whole entry): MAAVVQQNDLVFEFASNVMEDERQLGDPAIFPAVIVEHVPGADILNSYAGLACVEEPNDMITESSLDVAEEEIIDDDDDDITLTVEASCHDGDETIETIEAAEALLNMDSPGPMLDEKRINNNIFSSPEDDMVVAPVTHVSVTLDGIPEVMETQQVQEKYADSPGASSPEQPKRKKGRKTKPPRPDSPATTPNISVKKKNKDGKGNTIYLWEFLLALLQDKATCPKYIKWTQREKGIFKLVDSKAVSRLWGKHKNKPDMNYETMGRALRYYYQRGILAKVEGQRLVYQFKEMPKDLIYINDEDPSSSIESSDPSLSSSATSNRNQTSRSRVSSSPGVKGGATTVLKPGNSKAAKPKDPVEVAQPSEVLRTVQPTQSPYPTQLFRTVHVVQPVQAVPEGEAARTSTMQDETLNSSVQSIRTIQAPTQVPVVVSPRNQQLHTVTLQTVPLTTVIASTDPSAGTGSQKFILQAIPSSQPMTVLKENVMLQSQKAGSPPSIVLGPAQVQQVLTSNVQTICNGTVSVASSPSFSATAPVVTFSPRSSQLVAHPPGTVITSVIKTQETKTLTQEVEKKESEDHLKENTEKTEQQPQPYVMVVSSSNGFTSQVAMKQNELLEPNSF
ELF4, sequence (Q99607 whole entry): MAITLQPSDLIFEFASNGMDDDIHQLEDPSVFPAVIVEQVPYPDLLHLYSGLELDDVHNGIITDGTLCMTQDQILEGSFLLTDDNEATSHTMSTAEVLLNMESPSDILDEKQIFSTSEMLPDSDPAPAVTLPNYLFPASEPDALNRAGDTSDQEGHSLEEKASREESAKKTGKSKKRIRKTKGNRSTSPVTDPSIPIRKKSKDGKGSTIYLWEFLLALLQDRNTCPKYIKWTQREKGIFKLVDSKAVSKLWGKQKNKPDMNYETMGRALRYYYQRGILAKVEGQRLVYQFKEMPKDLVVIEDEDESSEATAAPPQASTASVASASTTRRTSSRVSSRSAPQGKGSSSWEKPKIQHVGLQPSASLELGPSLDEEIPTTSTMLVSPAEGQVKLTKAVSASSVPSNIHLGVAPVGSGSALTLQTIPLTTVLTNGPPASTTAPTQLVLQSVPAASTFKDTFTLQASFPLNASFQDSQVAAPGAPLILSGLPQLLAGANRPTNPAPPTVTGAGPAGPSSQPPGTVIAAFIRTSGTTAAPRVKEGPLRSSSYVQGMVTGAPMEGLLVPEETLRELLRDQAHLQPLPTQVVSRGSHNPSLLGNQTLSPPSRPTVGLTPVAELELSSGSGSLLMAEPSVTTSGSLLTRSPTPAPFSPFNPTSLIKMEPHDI

Row | Sequence | binding signal (FLI1) | binding signal (ELK1) | binding signal (GABPA) | binding signal (ERG) | binding signal (ELF1) | binding signal (EHF) | binding signal (SPI1) | binding signal (SPIB) | binding signal (ELK3) | binding signal (FEV) | binding signal (ETV5) | binding signal (SPIC) | binding signal (ELF4) | binding signal (ELK4) | binding signal (ETV2) | binding signal (ELF3) | binding signal (ETV1)
1 | TGCGAC | 1.2 fold enrichment (6-mer frequency, TF over GST control) | 1.25 fold enrichment (6-mer frequency, TF over GST control) | 1.21 fold enrichment (6-mer frequency, TF over GST control) | 1.26 fold enrichment (6-mer frequency, TF over GST control) | 1.22 fold enrichment (6-mer frequency, TF over GST control) | 1.13 fold enrichment (6-mer frequency, TF over GST control) | 1.24 fold enrichment (6-mer frequency, TF over GST control) | 1.27 fold enrichment (6-mer frequency, TF over GST control) | 1.16 fold enrichment (6-mer frequency, TF over GST control) | 1.24 fold enrichment (6-mer frequency, TF over GST control) | 1.24 fold enrichment (6-mer frequency, TF over GST control) | 1.3 fold enrichment (6-mer frequency, TF over GST control) | 1.27 fold enrichment (6-mer frequency, TF over GST control) | 1.25 fold enrichment (6-mer frequency, TF over GST control) | 1.33 fold enrichment (6-mer frequency, TF over GST control) | 1.32 fold enrichment (6-mer frequency, TF over GST control) | 1.18 fold enrichment (6-mer frequency, TF over GST control)
2 | CGTCAC | 1.24 fold enrichment (6-mer frequency, TF over GST control) | 1.27 fold enrichment (6-mer frequency, TF over GST control) | 1.18 fold enrichment (6-mer frequency, TF over GST control) | 1.31 fold enrichment (6-mer frequency, TF over GST control) | 1.24 fold enrichment (6-mer frequency, TF over GST control) | 1.2 fold enrichment (6-mer frequency, TF over GST control) | 1.28 fold enrichment (6-mer frequency, TF over GST control) | 1.18 fold enrichment (6-mer frequency, TF over GST control) | 1.09 fold enrichment (6-mer frequency, TF over GST control) | 1.26 fold enrichment (6-mer frequency, TF over GST control) | 1.24 fold enrichment (6-mer frequency, TF over GST control) | 1.18 fold enrichment (6-mer frequency, TF over GST control) | 1.31 fold enrichment (6-mer frequency, TF over GST control) | 1.24 fold enrichment (6-mer frequency, TF over GST control) | 1.12 fold enrichment (6-mer frequency, TF over GST control) | 1.21 fold enrichment (6-mer frequency, TF over GST control) | 1.2 fold enrichment (6-mer frequency, TF over GST control)
3 | TGCACG | 1.12 fold enrichment (6-mer frequency, TF over GST control) | 1.06 fold enrichment (6-mer frequency, TF over GST control) | 1.18 fold enrichment (6-mer frequency, TF over GST control) | 1.03 fold enrichment (6-mer frequency, TF over GST control) | 1.16 fold enrichment (6-mer frequency, TF over GST control) | 1.22 fold enrichment (6-mer frequency, TF over GST control) | 1.12 fold enrichment (6-mer frequency, TF over GST control) | 1.23 fold enrichment (6-mer frequency, TF over GST control) | 1.15 fold enrichment (6-mer frequency, TF over GST control) | 1.15 fold enrichment (6-mer frequency, TF over GST control) | 1.14 fold enrichment (6-mer frequency, TF over GST control) | 1.03 fold enrichment (6-mer frequency, TF over GST control) | 1.13 fold enrichment (6-mer frequency, TF over GST control) | 1.24 fold enrichment (6-mer frequency, TF over GST control) | 1.22 fold enrichment (6-mer frequency, TF over GST control) | 1.26 fold enrichment (6-mer frequency, TF over GST control) | 1.06 fold enrichment (6-mer frequency, TF over GST control)
